{"source": "PubChem BioAssay (Tox21)", "note": "Results filed as inconclusive are left out. Unmarked numbers belong to inactive results. Calls of active or inactive are those of the source. Calls follow the shape of the full dose curve. % is scaled to controls: 0 for no effect and ±100 for the full control effect; potency is read from the fitted curve at half-maximal effect."}
{"biological_target": "Thyrotropin receptor (Homo sapiens) (UniProt P16473)", "sequence (P16473 whole entry, looked up)": "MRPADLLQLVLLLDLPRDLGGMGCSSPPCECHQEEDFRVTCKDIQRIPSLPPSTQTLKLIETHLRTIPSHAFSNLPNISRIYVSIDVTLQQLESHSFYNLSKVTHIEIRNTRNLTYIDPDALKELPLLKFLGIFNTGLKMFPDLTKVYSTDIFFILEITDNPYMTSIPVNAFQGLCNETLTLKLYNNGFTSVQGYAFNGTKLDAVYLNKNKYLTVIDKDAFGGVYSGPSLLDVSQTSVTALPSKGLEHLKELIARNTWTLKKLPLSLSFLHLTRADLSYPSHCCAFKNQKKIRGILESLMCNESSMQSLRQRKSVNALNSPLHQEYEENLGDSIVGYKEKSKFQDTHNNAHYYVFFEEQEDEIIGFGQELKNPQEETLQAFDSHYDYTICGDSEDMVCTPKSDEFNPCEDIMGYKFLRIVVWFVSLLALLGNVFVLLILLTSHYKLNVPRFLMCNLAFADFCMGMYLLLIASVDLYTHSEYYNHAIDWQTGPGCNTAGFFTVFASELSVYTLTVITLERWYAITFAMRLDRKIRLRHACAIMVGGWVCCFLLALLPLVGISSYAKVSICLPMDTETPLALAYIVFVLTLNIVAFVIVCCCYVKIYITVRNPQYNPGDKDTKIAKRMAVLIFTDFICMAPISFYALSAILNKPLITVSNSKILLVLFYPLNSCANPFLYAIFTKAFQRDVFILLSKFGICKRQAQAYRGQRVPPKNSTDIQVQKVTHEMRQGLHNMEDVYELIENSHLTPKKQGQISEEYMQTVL", "test": "qHTS assay to identify small molecule antagonists of the thyroid stimulating hormone receptor (TSHR) signaling pathway (AID 1259385); also: nearly all actives have a fitted effect of over 20% in size", "details": "TSHR-HEK293 cAMP HTRF, TSH-stimulated antagonist mode; series mostly up to 92.4 µM; activity change, negative = inhibition: at the top concentration", "text": "U.S. Tox21 Program National Center for Advancing Translational Sciences [NCATS] NIH Chemical Genomics Center [NCGC] U.S. Environmental Protection Agency [EPA] National Institutes of Environmental Health Sciences [NIEHS] National Toxicology Program [NTP] U.S. Food and Drug Administration [FDA] Tox21 Assay Overview: TSHR is the receptor for thyrotropin (thyroid stimulating hormone or TSH), a member of the glycoprotein hormone family. TSH is released by the anterior pituitary gland and is the main regulator of thyroid gland growth and development. Upon binding circulating thyrotropin, a G-protein signal cascade activates adenylyl cyclase and […] cAMP concentration is increased. cAMP is a key second messenger involved extensively in cellular signal transduction pathways associated with the majority of G-protein coupled receptors (GPCRs). The activation of these GPCRs by neurotransmitters, lipids, nucleotides, peptides and hormones results in the activation or the inhibition of plasma membrane-bound adenylate cyclase through heterotrimeric G-proteins. A cell-based TSHR assay can be used to screen chemical compounds that modulate TSHR either in agonist or antagonist mode.\nTox21 Assay Protocol Summary: TSHR-Hek293 cells were dispensed at 800 cells/4uL/well in 1536-well white plates using a Multidrop dispenser. After the assay plates were incubated at a 37C/5% CO2 incubator for 18 hrs, 23 nL of compounds dissolved in DMSO, positive controls or DMSO only was transferred to the assay plate by a pin tool, followed by 1 ul medium containing Ro20-1724. For the antagonist mode screening, 1 uL of TSH was added on the top of the cell/compound mixtures to achieve a final agonist concentration of 1.5 ng/mL. After 30 min of incubation at room temperature, 2.5 ul/well of cAMP-d2 and 2.5 ul/well of anti-cAMP-cryptate were added respectively into the assay plates using a Flying Reagent Dispenser. The plates were incubated at room temperature for 1 hr. The fluorescence intensity in the plates was measured using an Envision plate reader. Each test compound was measured at 15 concentrations and in triplicates."}
{"smiles": "CCOC(=O)C1=C(C)NC(C)=C(C(=O)OC)C1c1cccc([N+](=O)[O-])c1", "note": "(stereo not given)", "activity change, negative = inhibition": "-4.68% [at 42.5 µM]"}
{"smiles": "NCc1ccccc1", "activity change, negative = inhibition": "-0.0825%"}
{"smiles": "Cn1sccc1=O", "Potency": "inactive"}
{"smiles": "CC(C)NCC(O)COc1ccc(CC(N)=O)cc1", "note": "(stereo not given)", "activity change, negative = inhibition": "0.0017%"}
{"smiles": "CCc1nn(C2CCCCC2)c2cc(C3(C#N)CCC(C(=O)O)CC3)ccc12", "note": "(stereo not given)", "activity change, negative = inhibition": "-0.641%"}
{"smiles": "Cn1c(N)nc2nc[nH]c2c1=O", "Potency": "48 µM (active)"}
{"smiles": "O=C(C(=O)c1ccc(Br)cc1)c1ccc(Br)cc1", "activity change, negative = inhibition": "-5.08% [at 19 µM]"}
{"smiles": "CN(C)C/C=C(/c1ccc(Br)cc1)c1cccnc1", "activity change, negative = inhibition": "0.351% [at 42.5 µM]"}
{"smiles": "O=c1[nH]cnc2ccccc12", "activity change, negative = inhibition": "-0.259%"}
{"smiles": "O=C(O)Cc1sc(-c2ccccc2)nc1-c1ccc(Cl)cc1", "activity change, negative = inhibition": "-2.9% [at 42.5 µM]"}
{"smiles": "CCCCCCCCCCCCCCCBr", "activity change, negative = inhibition": "-0.0409% [at 42.5 µM]"}
{"smiles": "C=C(C)C(=O)OCCOc1ccccc1", "activity change, negative = inhibition": "-0.735%"}
{"smiles": "COC(Cc1ccccc1)OC", "activity change, negative = inhibition": "0.625%"}
{"smiles": "CCCCCOC(=O)COc1cc(N2C(=O)C3=C(CCCC3)C2=O)c(F)cc1Cl", "activity change, negative = inhibition": "0.538%"}
{"smiles": "CN1CCN(C2=Nc3cc(Cl)ccc3Nc3ccccc32)CC1", "activity change, negative = inhibition": "-3.83% [at 42.5 µM]"}
{"smiles": "CCCCCCCCCCCCC(=O)O", "activity change, negative = inhibition": "0.666%"}
{"smiles": "CCOc1nc2cccc(C(=O)O)c2n1Cc1ccc(-c2ccccc2-c2nn[nH]n2)cc1", "activity change, negative = inhibition": "-0.882% [at 42.5 µM]"}
{"smiles": "CC1(C)[C@H]2CC[C@]1(C)[C@H](O)C2", "activity change, negative = inhibition": "1.66%"}
{"smiles": "OCC1CC2CC1C1CCC(CO)C21", "note": "(stereo not given)", "activity change, negative = inhibition": "-0.0888%"}
{"smiles": "CC/C(=C\\C(=N/O)C(N)=O)C(C)[N+](=O)[O-]", "note": "(stereo not given)", "activity change, negative = inhibition": "0.104%"}
{"smiles": "CCN(CC)CCOC(=O)C1(c2ccccc2)CCCC1", "activity change, negative = inhibition": "0.0062% [at 42.5 µM]"}
{"smiles": "CN(C)CC/C=C1\\c2ccccc2COc2ccccc21", "Potency": "29.8 µM (active)"}
{"smiles": "CCCc1ccccc1", "activity change, negative = inhibition": "0.953%"}
{"smiles": "CC(C)(C)C1CCCCC1O", "note": "(stereo not given)", "activity change, negative = inhibition": "0.576%"}
{"smiles": "CCCCOC(=O)/C=C\\C(=O)OCCCC", "activity change, negative = inhibition": "2.46%"}
{"smiles": "CN1CCC(=C2c3ccccc3CCc3sccc32)CC1", "activity change, negative = inhibition": "-1.43% [at 42.5 µM]"}
{"smiles": "CCCCCCCCN(C)C", "activity change, negative = inhibition": "-0.101%"}
{"smiles": "N=C(N=C(N)N)N1CCOCC1", "activity change, negative = inhibition": "0.594% [at 42.5 µM]"}
{"smiles": "CCOc1ccc2[nH]cc(C(=O)NCc3ccccc3)c(=O)c2n1", "activity change, negative = inhibition": "-2.77%"}
{"smiles": "O=C(O)Cc1cc(I)c(Oc2ccc(O)c(I)c2)c(I)c1", "activity change, negative = inhibition": "-2.58%"}
{"smiles": "O=C(CC(=O)c1ccccc1)c1ccccc1", "activity change, negative = inhibition": "0.317%"}
{"smiles": "CC(C)c1cccc(C(C)C)c1NC(=O)NS(=O)(=O)c1cc(C(C)(C)O)co1", "activity change, negative = inhibition": "0.751%"}
{"smiles": "CC(=O)N(O)CCCCCNC(=O)CCC(=O)N(O)CCCCCNC(=O)CCC(=O)N(O)CCCCCN", "activity change, negative = inhibition": "-5.23% [at 42.5 µM]"}
{"smiles": "CCCCOC(=O)c1ccccc1C(=O)OCC(CC)CCCC", "note": "(stereo not given)", "activity change, negative = inhibition": "-0.252%"}
{"smiles": "O=C1Nc2cc(Cl)ccc2Oc2ccccc21", "activity change, negative = inhibition": "1.6% [at 42.5 µM]"}
{"smiles": "O=C=NC1CCC(CC2CCC(N=C=O)CC2)CC1", "note": "(stereo not given)", "activity change, negative = inhibition": "5.84%"}
{"smiles": "Oc1ccc(O)c2c(O)cccc12", "activity change, negative = inhibition": "-0.377%"}
{"smiles": "O=c1c2ccccc2nnn1CCl", "activity change, negative = inhibition": "-0.624%"}
{"smiles": "CCCCOC(O)CC", "note": "(stereo not given)", "activity change, negative = inhibition": "-1.77%"}
{"smiles": "CC(C)(C)c1cc(CO)cc(C(C)(C)C)c1O", "activity change, negative = inhibition": "0.705%"}
